Screens from PubChem.
GLP1R inv ag: acts as inverse agonist at human GLP-1 receptor; P43220; HEK293 GLP-1R CRE-luciferase, luminescence, 24 h; GLP-1R form is constitutively active; Potency, µM (titrated, usually from 38.3 µM), inactives show at the top dose activity change, negative = inhibition, hits mostly inhibitors; 1.6% of 410,000 active; AID 624417; also: % is scaled to controls: 0 for no effect and ±100 for the full control effect; nearly all actives have a fitted effect of over 55% in size
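Cells are plated, allowed 12 hours at 37 deg C, then treated with compounds for 24 hr before luciferase detection reagent is added and luminescence is read after 12 min at room temperature. The HEK293 line carries constitutively active GLP-1R with a cAMP-responsive reporter.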
Glioma ERSR ind: inducers of ER stress response in human glioma cells; U87-MG GRP78 promoter luciferase reporter, 16 h; Potency, µM, without a hit: at the top dose activation, most hits filed as activators; 0.02% of 420,000 active; AID 602332; also: series mostly up to about 76 µM; % of control where 0% means no effect; nearly all actives have a fitted effect of over 35% in size
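Stably transfected U87-MG human glioma cells carrying a GRP78-based luminescent sensor were seeded at 1000 cells/well, pin-dosed with compounds and incubated 16 h. Luciferase reagent was then added, and end-point luminescence was read after 10 min at room temperature.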
GLS inh: inhibitors of human glutaminase (GLS). O94925. GLS enzymatic activity, qHTS titration. Potency, µM (titrated, usually from 45.5 µM), for inactives: at the highest dose activity change, negative = inhibition, most hits filed as inhibitors. 0.21% of 410,000 active; also: % is scaled to controls: 0 for no effect and ±100 for the full control effect
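Compounds were pin-transferred onto hKGA, after which L-glutamine (1 mM solution) and a detection mix of glutamate oxidase, HRP and Amplex Red were added. Initial and 30 min RT fluorescence reads were collected.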
GLP1R ag: GLP-1 receptor (human) agonism; 0.007% of 380,000 active; AID 624172; HEK293 GLP-1R CRE-luciferase, luminescence, 4-6 h; cells express a hypersensitive GLP-1R form; P43220; Potency, µM (doses to about 45.6 µM), for inactives: at the highest dose activation, usual class: activators; also: % of control where 0% means no effect
12-LOX inh: inhibitors of human 12S-lipoxygenase ALOX12. P18054. purified 12hLO, xylenol orange hydroperoxide absorbance. Potency, µM (series often up to 108 µM), inactives show top-dose activity change, negative = inhibition, usual class: inhibitors. 1.1% of 580,000 active. AID 1671190; also: % is scaled to controls: 0 for no effect and ±100 for the full control effect
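Hydroperoxide product was detected by ferrous iron/xylenol orange as the 573 to 405 nm absorbance ratio. Arachidonic acid at 40 uM (final) was turned over for 30 min at room temperature by 150 nM human 12hLO, pH 7.0 Hepes buffer, after 15 min compound preincubation.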
PTHR1 ag: PTHR1 (human) receptor agonism. Q03431. HEK293 GP2 PTHR1 cells, GloSensor cAMP luminescence, 1 h. Potency, µM (highest dose often 115 µM), for inactives: at the top dose activation, actives largely listed as activators. 0.075% of 410,000 active. AID 743266; also: nearly all actives have a fitted effect of over 55% in size
Target sequence (Q03431 whole entry, looked up): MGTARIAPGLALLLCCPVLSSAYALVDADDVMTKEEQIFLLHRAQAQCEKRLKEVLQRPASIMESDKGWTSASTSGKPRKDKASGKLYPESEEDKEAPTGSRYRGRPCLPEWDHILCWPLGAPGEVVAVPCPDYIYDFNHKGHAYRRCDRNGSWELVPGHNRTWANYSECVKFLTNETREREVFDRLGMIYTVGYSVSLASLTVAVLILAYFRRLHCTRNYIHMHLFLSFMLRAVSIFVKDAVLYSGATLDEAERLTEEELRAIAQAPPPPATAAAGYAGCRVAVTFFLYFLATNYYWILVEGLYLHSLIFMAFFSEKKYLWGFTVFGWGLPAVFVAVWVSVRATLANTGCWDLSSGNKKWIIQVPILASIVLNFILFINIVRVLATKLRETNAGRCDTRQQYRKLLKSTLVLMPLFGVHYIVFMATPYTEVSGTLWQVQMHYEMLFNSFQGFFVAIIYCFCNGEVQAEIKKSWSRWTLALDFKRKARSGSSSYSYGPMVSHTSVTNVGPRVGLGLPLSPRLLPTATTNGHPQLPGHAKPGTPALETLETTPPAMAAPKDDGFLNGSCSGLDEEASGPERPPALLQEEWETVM
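HEK-293-derived GP2 cells expressing PTHR1 and a GloSensor cAMP reporter, 3,000/well, plated overnight, given luciferin plus IBMX (each 0.5 mM as added) for 1 h at 37 °C, then compound for 1 h at 37 °C. Luminescence was read after 15 min at room temperature.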
Active calls of the source: *; [ ] = remark or other dose. Rows were chosen to be rich in hits. Some 2.3% of all compounds tested hit in one or more screens of this group. Calls follow the shape of the dose curve; as a rule, active = well fitted curve in the direction sought with a large enough effect; inconclusive = small, poorly fitted or top-dose-only effect, or another doubt; inactive = no such curve, though single readings can be large; an effect the other way counts as inactive or inconclusive. Potency is read from the fitted curve at half-maximal effect.

For CCc1ccc(-c2nnn(CC(=O)N(CC)Cc3ccc(Cl)s3)n2)cc1 the results were 12-LOX inh 55.0%.
Screening Cc1cc(C(=O)NNC(=S)NC(=O)c2ccccc2)cs1 returned 12-LOX inh 28.2µM*.
`O=C(CSCc1cnn(-c2ccccc2)c1-n1cccc1)Nc1ccc(F)cc1F` gave GLP1R inv ag inconclusive, Glioma ERSR ind -1.2%, GLS inh -2.6%, 12-LOX inh -4.8% and PTHR1 ag -79.3%.
For COC(=O)CC1(C(=O)OC)Oc2ccc(Br)cc2C(=O)N1c1cccc(Cl)c1Cl (configuration not stated) the results were GLP1R inv ag inconclusive, Glioma ERSR ind -12.1%, GLS inh 14.8%, GLP1R ag 3.6%, 12-LOX inh 5.9% and PTHR1 ag -13.8%.
For COc1ccc2c(C)c(CC(=O)NCCN3CCOCC3)c(=O)oc2c1OC the results were 12-LOX inh -48.4%.
Cc1ccc(C)c(SCC(=O)NC(=O)NC2CCCC2)c1 was read as GLP1R inv ag 11.2µM*, Glioma ERSR ind -2.2%, GLS inh 1.6%, GLP1R ag -4.4%, 12-LOX inh -4.7% and PTHR1 ag -19.3%.
`Cc1cccc(Nc2nnc(SCC(=O)NC3CCCc4ccccc43)s2)c1C` (configuration not stated) gave GLP1R inv ag 8.91µM*, Glioma ERSR ind -4.3%, GLS inh 8.4%, GLP1R ag 5.2%, 12-LOX inh -12.1% and PTHR1 ag -33.1%.
O=C(COc1ccccc1)Nc1ccc(N2CCCCC2)cc1 was read as GLP1R inv ag 10.5%, Glioma ERSR ind 3.4%, GLS inh 20.8%, GLP1R ag 10.5%, 12-LOX inh -9.9% and PTHR1 ag -81.5%.
For Clc1ccc(-n2nnc(-c3ncc[nH]3)n2)cc1Cl the results were GLP1R inv ag 14.2%, Glioma ERSR ind 0.6%, GLS inh 4.7%, GLP1R ag 3.3%, 12-LOX inh inconclusive and PTHR1 ag -20.3%.
`O=C(CCc1ccccc1)NNC(=O)c1cc(Cl)ccc1O` gave GLP1R inv ag -29.1%, Glioma ERSR ind 1.3%, GLS inh 10.1%, GLP1R ag -0.5%, 12-LOX inh inconclusive and PTHR1 ag -6.0%.
For CN(C(=O)Cc1cccc(Cl)c1)C1CCCc2ccccc21 (configuration not stated) the results were 12-LOX inh -0.5%[176 µM].
Screening O=C1CC2(CCCCC2)C(=O)N1Cc1ncc(-c2ccccc2)o1 returned 12-LOX inh 13.9%.
CCCC1=[N+](CC)CCn2c(C)ccc21 was read as GLP1R inv ag 4.9%, Glioma ERSR ind -3.5%, GLS inh 13.2%, GLP1R ag -3.8%, 12-LOX inh 20µM* and PTHR1 ag -3.0%[57.5 µM].
`O=C(/C=C/C=C/c1ccco1)c1ccc(N2CCOCC2)cc1` gave 12-LOX inh 5.01µM*.
For CN1CCC(N(C)C(=O)/C=C/c2cn(-c3ccccc3)nc2-c2cccs2)CC1 the results were GLP1R inv ag 5.62µM*, Glioma ERSR ind -9.5%, GLS inh -10.8%, GLP1R ag 20.1%, 12-LOX inh 36.6% and PTHR1 ag inactive.
Screening CCN(CC(=O)Nc1ccc(NC(C)=O)cc1)C(=O)/C=C/c1cn(-c2ccccc2)nc1-c1cccs1 returned GLP1R inv ag -25.3%, Glioma ERSR ind -1.1%, GLS inh 1.1%, GLP1R ag 13.3%, 12-LOX inh -16.6% and PTHR1 ag -3.2%.
For Cc1cc(-c2nsc(=O)o2)c(S(C)(=O)=O)s1 the results were GLP1R inv ag 0.0%, Glioma ERSR ind 1.5%, GLP1R ag 0.6%, 12-LOX inh 8.91µM* and PTHR1 ag inactive.
